Experimental data: PubChem BioAssay AID1159580 (chemical genetic matrix, 2015)
Several values for one entry are separate records, joined by “and”; a condition that tells them apart may be missing. Identical values can stand only once. In all, about 5,500 compounds went through this assay and about 2,000 (36%) were called active. Inconclusive results (about 18%) are left out. Cut-off read from the data, not from the text of the source: active = normalized growth mostly below about 0.91 (no sharp cut-off); inconclusive = no clear call, values can overlap the other calls; inactive = mostly above about 0.92. The list shows a part of the results.

Assay: chemical genetic growth profiling, strain panel (AID 1159580);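 note: tested at 20 µM; growth read once vehicle control cultures reached saturation at 30 °C; 1 = growth at the plate median or of vehicle wells; lower values mean less growth of the strain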
Conditions: S. cerevisiae deletion strains, growth OD

Measured: normalized growth

O=C(NCO)c1cccnc1
inactive: locus YAL013W, strain DEP1, active compounds read low 0.99 | locus YAL021C, strain ccr4, active compounds read low 1.02 | locus YAL026C, strain drs2, active compounds read low 1.01 | locus YAL030W, strain snc1, active compounds read low 1.01 | locus YBL061C, strain skt5, active compounds read low 1.01 | locus YBR009C, strain hhf1, active compounds read low 0.998 | locus YBR021W, strain FUR4, active compounds read low 1.04 | locus YBR023C, strain chs3, active compounds read low 1 | locus YBR171W, strain sec66, active compounds read low 1.03 | locus YBR229C, strain ROT2, active compounds read low 0.997 | locus YBR231C, strain swc5, active compounds read low 1 | locus YBR279W, strain paf1, active compounds read low 1.01 | locus YCL011C, strain gbp2, active compounds read low 1.01 | locus YCL016C, strain dcc1, active compounds read low 1.01 | locus YCL029C, strain bik1, active compounds read low 0.971 | locus YCL061C, strain MRC1, active compounds read low 0.999 | locus YCL069W, strain vba3, active compounds read low 1 | locus YCR088W, strain abp1, active compounds read low 1 | locus YDL005C, strain med2, active compounds read low 1 | locus YDL035C, strain GPR1, active compounds read low 0.985 | locus YDL040C, strain nat1, active compounds read low 1.01 | locus YDL074C, strain BRE1, active compounds read low 1 | locus YDL101C, strain DUN1, active compounds read low 0.99 | locus YDL134C, strain PPH21, active compounds read low 0.988 | locus YDL185W, strain tfp1, active compounds read low 1.01 | locus YDL192W, strain arf1, active compounds read low 0.987 | locus YDR001C, strain nth1, active compounds read low 1 | locus YDR069C, strain doa4, active compounds read low 0.999 | locus YDR101C, strain arx1, active compounds read low 0.991 | locus YDR137W, strain rgp1, active compounds read low 1.02 | locus YDR150W, strain NUM1, active compounds read low 0.98 | locus YDR159W, strain sac3, active compounds read low 1 | locus YDR162C, strain NBP2, active compounds read low 1 | locus YDR195W, strain ref2 0.993 | locus YDR297W, strain sur2, active compounds read low 1.01 | locus YDR318W, strain mcm21, active compounds read low 0.978 | locus YDR334W, strain swr1, active compounds read low 1.01 | locus YDR335W, strain msn5, active compounds read low 1.01 | locus YDR388W, active compounds read low 0.989 | locus YDR392W, strain spt3, active compounds read low 0.893 | locus YDR502C, strain sam2, active compounds read low 0.996 | locus YEL003W, strain gim4, active compounds read low 1.01 | locus YEL037C, strain rad23, active compounds read low 1.02 | locus YEL061C, strain CIN8 (second series), active compounds read low 1.01 | locus YEL061C, strain CIN8, active compounds read low 0.996 | locus YER015W, strain faa2, active compounds read low 1 | locus YER016W, strain bim1, active compounds read low 1.01 | locus YER110C, active compounds read low 0.97 | locus YER111C, strain swi4, active compounds read low 1 | locus YER155C, strain BEM2 (second series), active compounds read low 1.01 | locus YER155C, strain BEM2, active compounds read low 0.996 | locus YER167W, strain BCK2, active compounds read low 0.982 | locus YFR010W, strain ubp6, active compounds read low 1.01 | locus YGL078C, strain dbp3, active compounds read low 0.979 | locus YGL086W, strain mad1, active compounds read low 0.983 | locus YGL167C, strain pmr1, active compounds read low 1.01 | locus YGL173C, strain kem1, active compounds read low 1.01 | locus YGL227W, strain vid30, active compounds read low 1 | locus YGL240W, strain doc1, active compounds read low 0.988 | locus YGL248W, strain PDE1, active compounds read low 0.994 | locus YGL253W, strain hxk2, active compounds read low 1.01 | locus YGR078C, strain PAC10, active compounds read low 0.995 | locus YGR135W, strain pre9, active compounds read low 1.02 | locus YGR229C, strain SMI1, active compounds read low 1.01 | locus YGR252W, strain gcn5, active compounds read low 1.01 | locus YHR013C, strain ard1, active compounds read low 0.984 | locus YHR027C, strain rpn1, active compounds read low 1.01 | locus YHR030C, strain SLT2, active compounds read low 0.984 and 0.995 | locus YHR079C, strain IRE1 (second series), active compounds read low 0.989 | locus YHR079C, strain IRE1, active compounds read low 0.992 | locus YHR094C, strain hxt1, active compounds read low 0.982 | locus YHR129C, strain ARP1, active compounds read low 0.994 | locus YHR142W, strain chs7, active compounds read low 1.02 | locus YHR200W, strain rpn10, active compounds read low 0.981 | locus YIL066C, strain RNR3, active compounds read low 0.98 | locus YIL073C, strain SPO22, active compounds read low 0.894 | locus YIL125W, strain kgd1, active compounds read low 0.975 | locus YIR030C, strain dcg1, active compounds read low 0.992 | locus YJL092W, strain hpr5, active compounds read low 1.01 | locus YJL095W, strain BCK1 (second series), active compounds read low 1 | locus YJL095W, strain BCK1, active compounds read low 1.01 and 0.998 | locus YJL115W, strain asf1, active compounds read low 1 | locus YJL129C, strain trk1, active compounds read low 1.01 | locus YJL134W, strain LCB3, active compounds read low 0.988 | locus YJL154C, strain vps35, active compounds read low 1 | locus YJL164C, strain tpk1, active compounds read low 0.998 | locus YJL166W, strain qcr8, active compounds read low 1.01 | locus YJL168C, strain set2, active compounds read low 0.982 | locus YJL187C, strain SWE1 (second series), active compounds read low 0.982 | locus YJL187C, strain SWE1, active compounds read low 1 | locus YJR043C, strain POL32, active compounds read low 0.983 | locus YJR066W, strain TOR1, active compounds read low 0.906
